Calls of active or inactive are those of the source.
Columns and labels:
[1] = small molecules captured by biotinylated probe aFSTL3 – biochemical, small-molecule microarray, fluorescence 635/667, stem cell growth factor project, primary screen (AID 1064); details: higher = more signal;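 further: measures binding of the biotinylated anti-FSTL3 antibody to printed compounds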
[2] = binders from COS7 lysate, DM2A8 probe, primary screen, torsin A project, cell lysate, small-molecule microarray, fluorescence 635/667 (AID 1065); details: higher = more signal, COS7 lysate expressing mutant human TOR1A
[3] = small molecules captured by biotinylated probe aFGF2 – biochemical, small-molecule microarray, fluorescence 635/667, stem cell growth factor project, primary screen (AID 1067); details: higher = more signal;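 further: measures binding of biotinylated aFGF2 protein to printed compounds on slides; z-score merges feature fluorescence and signal-to-noise across triplicate slides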
[4] = small molecules captured by biotinylated probe aFGF10 – biochemical, small-molecule microarray, fluorescence 635/667, stem cell growth factor project, primary screen (AID 1071); details: higher = more signal;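 further: score merges 667 nm spot intensity and signal to noise from triplicate slides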
[5] = biological target: Neurogenic locus notch homolog protein 2 (Homo sapiens) (UniProt Q04721); assay: small molecules binding Notch2 protein – biochemical, small-molecule microarray, 635 nm fluorescence, stem cell growth factors, primary screen (AID 1073); details: higher = more signal
[6] = biological target: Pro-neuregulin-1, membrane-bound isoform (Homo sapiens) (UniProt Q02297); assay: small molecules binding neuregulin-1 protein – biochemical, small-molecule microarray, fluorescence 635/667, psychiatric disease protein project, primary screen (AID 1075); details: NRG1 binding, 635 nm fluorescence, higher = more signal;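 further: score combines 667 nm spot fluorescence with signal to noise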
[7] = system: Neuregulin-1 EGF-like domain; assay: small molecules binding NRG1 EGF domain – biochemical, small-molecule microarray, 635 nm fluorescence, primary screen (AID 1081); details: higher = more signal;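 further: binding of the protein to compounds printed on small-molecule microarray slides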
[8] = FRG1 expression reporter modulators in myotubes – cell-based, C2C12 myotubes, firefly/Renilla luciferase, luminescence, FRG1 inhibition for FSHD, primary screen (AID 1084); details: FRG1 promoter luciferase, higher = more signal, called active from +8 up or from −8 down
[9] = small molecules captured by biotinylated probe aFST – biochemical, small-molecule microarray, fluorescence 635/667, stem cell growth factor project, primary screen (AID 1086); details: higher = more signal;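 further: score merges 667 nm fluorescence with signal-to-noise of each printed compound spot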
[10] = binders of probe aHhip on microarray, primary screen, stem cell growth factor project, biochemical, small-molecule microarray, fluorescence 635/667 (AID 1087); details: higher = more signal;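 further: score merges spot fluorescence at 667nm with spot signal to noise ratio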
[11] = system: PRMT1 (protein arginine N-methyltransferase 1); assay: small molecules binding arginine methyltransferase PRMT1 – biochemical, small-molecule microarray, 635 nm fluorescence, primary screen (AID 1088); details: higher = more signal;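 further: binding of Prmt1 protein to compounds spotted on small-molecule microarray slides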
[12] = growth effects on S. cerevisiae YJM789 – YJM789 clinical isolate, OD600, 24 h, basal, primary screen (AID 1089); details: higher = more signal, called active from +8 up or from −8 down;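 further: growth of clinical yeast isolate S. cerevisiae YJM 789 seeded 1000 cells per well; test concentration not given here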
[13] = S. pombe growth modifiers, basal conditions – strain 972, OD600, 24 h, no modulator, primary screen (AID 1090);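 further: basal condition with compound alone and no growth modifier present; test concentration not given here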; details: S. pombe 972 growth, higher = more signal, called active from +8 up or from −8 down
[14] = budding yeast growth modifiers under rapamycin – strain BY4716, OD600, 96 h, primary screen (AID 1091); further: test concentration not given here; details: S. cerevisiae BY4716 + rapamycin, higher = more signal, called active from +8 up or from −8 down
[15] = biological target: Torsin-1A-interacting protein 2 (Homo sapiens) (UniProt Q8NFQ8); assay: small molecules binding lysate-expressed LULL1 – cell lysate, human LULL1 lysate, 635/667 nm fluorescence, primary screen (AID 1092); details: small-molecule microarray, hLULL1 lysate binding, 635 nm fluorescence; higher = more signal;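 further: probe is lysate of COS7 cells overexpressing human LULL1; score merges per-feature 667 nm fluorescence with signal-to-noise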
[16] = optical density change of DRC41 E. coli – strain DRC41, OD650, 24 h, E. coli filamentation project, primary screen (AID 1093);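 further: MC1000 strain lacking acrAB efflux and sulA so SOS filamentation is blocked; test concentration not given here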; details: E. coli DRC41 growth, higher = more signal, called active from +8 up or from −8 down
[17] = probe aLefty2 binding to arrayed compounds – biochemical, biotinylated probe, 635/667 nm fluorescence, primary screen (AID 1094); details: small-molecule microarray, higher = more signal;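 further: score merges spot fluorescence near 667 nm with spot signal-to-noise ratio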
[18] = system: Noggin (protein binding on small-molecule microarray); assay: small molecules binding Noggin protein – biochemical, 635/667 nm fluorescence, primary screen (AID 1095); details: 635 nm fluorescence, higher = more signal;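 further: score merges 667 nm feature fluorescence with signal to noise over triplicate slides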
[19] = biological target: Neurogenic locus notch homolog protein 3 (Homo sapiens) (UniProt Q9UM47); assay: small molecules binding NOTCH3 protein – biochemical, 635/667 nm fluorescence, primary screen (AID 1096); details: small-molecule microarray, 635 nm fluorescence, higher = more signal
[20] = probe aEGFR binding to arrayed compounds – biochemical, biotinylated probe, 635/667 nm fluorescence, primary screen (AID 1097); details: small-molecule microarray, higher = more signal;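 further: probe is a biotinylated anti-EGFR antibody binding compounds printed on slides; score combines fluorescence near 667 nm and signal to noise of each spot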

Chain of Neurogenic locus notch homolog protein 2 (Homo sapiens) (Q04721 whole entry, looked up, canonical isoform): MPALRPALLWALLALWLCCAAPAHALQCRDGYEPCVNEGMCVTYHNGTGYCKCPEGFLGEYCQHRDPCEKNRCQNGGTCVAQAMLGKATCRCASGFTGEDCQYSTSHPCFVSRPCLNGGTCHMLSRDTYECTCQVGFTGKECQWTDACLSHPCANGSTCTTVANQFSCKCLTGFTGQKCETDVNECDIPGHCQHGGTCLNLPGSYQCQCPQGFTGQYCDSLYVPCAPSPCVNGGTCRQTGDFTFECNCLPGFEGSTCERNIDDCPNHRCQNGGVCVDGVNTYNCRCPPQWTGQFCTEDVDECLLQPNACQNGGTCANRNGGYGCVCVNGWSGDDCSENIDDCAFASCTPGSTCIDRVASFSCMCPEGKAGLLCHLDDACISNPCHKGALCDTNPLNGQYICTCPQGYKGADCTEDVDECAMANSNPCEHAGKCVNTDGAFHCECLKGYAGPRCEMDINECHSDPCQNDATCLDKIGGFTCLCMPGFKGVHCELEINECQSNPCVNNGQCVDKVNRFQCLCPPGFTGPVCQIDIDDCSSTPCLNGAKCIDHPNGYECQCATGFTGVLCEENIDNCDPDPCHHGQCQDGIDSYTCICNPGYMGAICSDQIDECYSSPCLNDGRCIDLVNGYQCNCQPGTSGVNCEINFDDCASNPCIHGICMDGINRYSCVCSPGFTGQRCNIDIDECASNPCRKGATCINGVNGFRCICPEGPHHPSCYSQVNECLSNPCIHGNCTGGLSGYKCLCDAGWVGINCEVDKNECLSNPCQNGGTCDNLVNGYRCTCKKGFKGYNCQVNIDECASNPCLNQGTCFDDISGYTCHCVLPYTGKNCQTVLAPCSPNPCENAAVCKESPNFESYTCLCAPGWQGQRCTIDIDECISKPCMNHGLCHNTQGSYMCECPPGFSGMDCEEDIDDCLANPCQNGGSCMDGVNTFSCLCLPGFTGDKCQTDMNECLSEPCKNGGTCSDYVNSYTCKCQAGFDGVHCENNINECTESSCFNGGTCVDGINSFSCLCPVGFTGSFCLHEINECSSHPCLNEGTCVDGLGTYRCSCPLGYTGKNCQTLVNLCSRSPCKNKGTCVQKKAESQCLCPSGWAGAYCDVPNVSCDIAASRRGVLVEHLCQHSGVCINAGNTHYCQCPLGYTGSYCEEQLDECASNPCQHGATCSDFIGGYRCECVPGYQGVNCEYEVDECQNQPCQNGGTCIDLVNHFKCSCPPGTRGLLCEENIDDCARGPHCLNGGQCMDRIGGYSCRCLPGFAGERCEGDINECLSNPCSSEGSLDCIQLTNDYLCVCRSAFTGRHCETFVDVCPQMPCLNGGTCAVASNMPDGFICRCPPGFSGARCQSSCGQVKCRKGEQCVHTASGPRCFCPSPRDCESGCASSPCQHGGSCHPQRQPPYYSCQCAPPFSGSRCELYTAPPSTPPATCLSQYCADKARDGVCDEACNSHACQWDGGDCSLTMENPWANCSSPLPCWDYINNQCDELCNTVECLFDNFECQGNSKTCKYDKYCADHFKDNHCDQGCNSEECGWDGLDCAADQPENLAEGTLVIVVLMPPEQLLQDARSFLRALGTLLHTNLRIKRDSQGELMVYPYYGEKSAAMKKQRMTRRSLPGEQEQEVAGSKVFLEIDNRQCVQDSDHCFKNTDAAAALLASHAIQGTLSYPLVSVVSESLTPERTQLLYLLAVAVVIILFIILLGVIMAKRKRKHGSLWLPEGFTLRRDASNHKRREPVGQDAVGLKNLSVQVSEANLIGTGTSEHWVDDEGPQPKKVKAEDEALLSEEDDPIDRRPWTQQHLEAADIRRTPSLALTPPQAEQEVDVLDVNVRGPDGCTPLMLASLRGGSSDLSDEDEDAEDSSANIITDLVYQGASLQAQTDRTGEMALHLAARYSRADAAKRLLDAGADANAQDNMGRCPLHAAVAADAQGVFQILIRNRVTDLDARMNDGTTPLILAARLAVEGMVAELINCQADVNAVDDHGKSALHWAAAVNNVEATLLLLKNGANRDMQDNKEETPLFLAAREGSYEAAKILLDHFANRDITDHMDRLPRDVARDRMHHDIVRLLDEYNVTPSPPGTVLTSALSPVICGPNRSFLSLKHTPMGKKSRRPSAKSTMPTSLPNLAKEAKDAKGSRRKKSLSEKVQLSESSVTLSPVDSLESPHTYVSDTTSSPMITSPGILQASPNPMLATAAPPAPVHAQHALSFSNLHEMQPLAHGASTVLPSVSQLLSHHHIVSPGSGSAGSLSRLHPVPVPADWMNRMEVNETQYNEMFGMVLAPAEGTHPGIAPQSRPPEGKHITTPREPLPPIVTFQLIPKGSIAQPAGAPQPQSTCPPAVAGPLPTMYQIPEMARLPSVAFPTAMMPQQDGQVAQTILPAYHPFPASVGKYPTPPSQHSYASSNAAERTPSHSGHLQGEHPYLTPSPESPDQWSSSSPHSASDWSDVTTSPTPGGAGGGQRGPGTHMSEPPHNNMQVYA
Chain of Neurogenic locus notch homolog protein 3 (Homo sapiens) (Q9UM47 whole entry, looked up): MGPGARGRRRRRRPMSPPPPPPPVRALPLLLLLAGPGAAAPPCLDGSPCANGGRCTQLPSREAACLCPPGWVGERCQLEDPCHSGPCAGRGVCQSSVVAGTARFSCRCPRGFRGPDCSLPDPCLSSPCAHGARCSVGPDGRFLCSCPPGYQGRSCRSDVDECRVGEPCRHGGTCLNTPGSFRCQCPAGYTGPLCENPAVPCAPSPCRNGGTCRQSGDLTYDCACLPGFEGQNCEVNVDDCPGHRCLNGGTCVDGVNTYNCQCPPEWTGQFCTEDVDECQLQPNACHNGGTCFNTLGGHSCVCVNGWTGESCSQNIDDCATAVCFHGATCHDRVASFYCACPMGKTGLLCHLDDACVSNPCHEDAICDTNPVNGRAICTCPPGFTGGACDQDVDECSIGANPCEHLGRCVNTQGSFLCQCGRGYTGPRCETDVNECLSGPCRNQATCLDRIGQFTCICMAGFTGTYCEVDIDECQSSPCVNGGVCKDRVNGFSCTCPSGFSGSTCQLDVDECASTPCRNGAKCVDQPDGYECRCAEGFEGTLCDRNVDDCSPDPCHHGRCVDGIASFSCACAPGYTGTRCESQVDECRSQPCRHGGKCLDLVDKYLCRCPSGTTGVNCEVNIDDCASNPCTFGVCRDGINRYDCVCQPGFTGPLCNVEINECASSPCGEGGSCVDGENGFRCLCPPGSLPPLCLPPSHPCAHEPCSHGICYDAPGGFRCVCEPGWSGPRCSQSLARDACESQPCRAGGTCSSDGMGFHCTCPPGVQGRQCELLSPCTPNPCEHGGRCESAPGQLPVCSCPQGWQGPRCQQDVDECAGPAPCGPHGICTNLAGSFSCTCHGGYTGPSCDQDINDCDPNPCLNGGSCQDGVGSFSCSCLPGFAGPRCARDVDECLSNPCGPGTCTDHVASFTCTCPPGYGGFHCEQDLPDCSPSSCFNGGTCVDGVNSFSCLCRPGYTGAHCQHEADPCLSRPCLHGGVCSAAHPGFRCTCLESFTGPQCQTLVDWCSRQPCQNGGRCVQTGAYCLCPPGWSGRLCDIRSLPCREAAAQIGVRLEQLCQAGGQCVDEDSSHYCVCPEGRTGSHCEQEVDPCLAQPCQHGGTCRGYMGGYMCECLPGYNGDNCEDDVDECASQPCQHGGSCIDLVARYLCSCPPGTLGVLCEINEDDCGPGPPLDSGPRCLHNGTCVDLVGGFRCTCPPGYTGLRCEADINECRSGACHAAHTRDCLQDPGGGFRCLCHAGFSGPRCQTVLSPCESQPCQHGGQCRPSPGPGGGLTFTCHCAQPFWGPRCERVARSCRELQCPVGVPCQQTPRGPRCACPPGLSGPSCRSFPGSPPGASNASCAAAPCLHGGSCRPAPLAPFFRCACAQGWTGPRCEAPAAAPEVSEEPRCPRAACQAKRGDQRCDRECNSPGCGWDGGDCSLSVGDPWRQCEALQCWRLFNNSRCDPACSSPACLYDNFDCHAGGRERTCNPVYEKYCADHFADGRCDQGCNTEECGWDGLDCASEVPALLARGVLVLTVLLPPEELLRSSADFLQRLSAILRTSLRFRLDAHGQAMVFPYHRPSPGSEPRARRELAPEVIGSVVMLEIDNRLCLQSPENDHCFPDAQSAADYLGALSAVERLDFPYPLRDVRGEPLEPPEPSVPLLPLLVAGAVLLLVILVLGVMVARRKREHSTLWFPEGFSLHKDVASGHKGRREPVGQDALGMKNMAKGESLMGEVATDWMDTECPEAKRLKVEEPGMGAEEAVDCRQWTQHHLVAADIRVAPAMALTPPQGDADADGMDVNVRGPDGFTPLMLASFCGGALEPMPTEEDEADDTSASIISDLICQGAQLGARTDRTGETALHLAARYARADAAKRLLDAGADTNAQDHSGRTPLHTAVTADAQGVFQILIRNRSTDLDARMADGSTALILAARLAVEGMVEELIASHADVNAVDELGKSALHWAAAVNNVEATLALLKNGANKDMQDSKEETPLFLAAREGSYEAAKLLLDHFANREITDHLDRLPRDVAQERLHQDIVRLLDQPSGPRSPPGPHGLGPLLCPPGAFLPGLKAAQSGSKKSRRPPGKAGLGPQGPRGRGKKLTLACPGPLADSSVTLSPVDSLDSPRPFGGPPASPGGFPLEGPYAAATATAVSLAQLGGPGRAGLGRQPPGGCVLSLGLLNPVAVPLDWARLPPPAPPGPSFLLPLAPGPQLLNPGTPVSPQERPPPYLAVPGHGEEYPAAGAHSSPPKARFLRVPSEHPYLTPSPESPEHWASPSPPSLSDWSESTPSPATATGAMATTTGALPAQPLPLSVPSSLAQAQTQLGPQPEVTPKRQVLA

| Structure (SMILES) | composite z-score [1] | composite z-score [2] | composite z-score [3] | composite z-score [4] | composite z-score [5] | composite z-score [6] | composite z-score [7] | z-score [8] | composite z-score [9] | composite z-score [10] | composite z-score [11] | z-score [12] | z-score [13] | z-score [14] | composite z-score [15] | z-score [16] | composite z-score [17] | composite z-score [18] | composite z-score [19] | composite z-score [20] |
| --- | --- | --- | --- | --- | --- | --- | --- | --- | --- | --- | --- | --- | --- | --- | --- | --- | --- | --- | --- | --- |
| CC(C)CNC(=O)[C@@]1(c2ccc([N+](=O)[O-])cc2)CC(=O)N(CC23CC4CC(CC(C4)C2)C3)[C@@H]1c1ccc(CO)cc1I | 0.483 | 0.699 | -0.0226 | 0.26 | 1.34 | 0.168 | 1.29 | -1.52 (inactive) | 0.283 | -0.0994 | 1.54 | 0.951 (inactive) | 0.864 (inactive) | 3.26 (inactive) | 3.06 | -0.569 (inactive) | -0.0144 | 1.3 | 1.09 | -0.0088 |
| O=C(CS)NCCCCCCNC(=O)[C@@H]1C[C@@H]2C(=O)N3CCC[C@H]3C(=O)N2[C@@H]1c1ccc(O)cc1 | 0.525 | 0.0083 | -0.111 | 0.589 | -0.473 | 0.494 | 1.38 | 0.999 (inactive) | -0.28 | -0.254 | 1.14 | 0.883 (inactive) | 0.626 (inactive) | 1.07 (inactive) | 2.54 | 0.0508 (inactive) | -0.0903 | -0.221 | 0.165 | -0.118 |
| C=CCOC(=O)[C@H]1[C@@H]2C(=O)O[C@@H](c3ccccc3)[C@@H](c3ccccc3)N2[C@@H](c2ccc(OCCOC(=O)[C@@H]3C[C@@H]4C(=O)NCC(=O)N4[C@@H]3c3ccc(O)cc3)cc2)[C@]12C(=O)Nc1ccccc12 | -0.214 | 0.454 | -0.0296 | 0.515 | -0.111 | -0.373 | 1.26 | -1.27 (inactive) | -0.112 | -0.0237 | 1.56 | -4.85 (inactive) | -0.234 (inactive) | 1.47 (inactive) | 2.35 | 2.36 (inactive) | -0.153 | 1.81 | 1.12 | -0.0828 |
| C=CCC(OC(C)=O)[C@@H]1[C@@H](N(Cc2cc3ccccc3o2)C(=O)c2ccc(C)cc2)c2cc(OCCCO)ccc2N1C(=O)c1ccc2ccccc2c1 (stereo not given in full) | -0.0336 | 0.117 | -0.0785 | 0.339 | 0.112 | -0.189 | 0.38 | -2.76 (inactive) | -0.0921 | -0.201 | -0.21 | -0.44 (inactive) | 0.116 (inactive) | 0.0217 (inactive) | 0.346 | 1.65 (inactive) | -0.0258 | 0.341 | -0.0158 | -0.0536 |
| CC(C)C[C@@H]1NC(=O)[C@@H]2C[C@H](C(=O)NCCCCCC[N+](C)(C)C)[C@H](c3ccc(O)cc3)N2C1=O | -0.0515 | 0.349 | -0.112 | 0.154 | -0.344 | 1.57 | 1.46 | 1.97 (inactive) | 0.0819 | -0.271 | 1.56 | 0.633 (inactive) | 0.904 (inactive) | 0.445 (inactive) | 3.21 | 0.266 (inactive) | -0.0437 | 0.857 | 0.873 | -0.176 |
| COCCOC(=O)N1C(=O)[C@@]2(c3cc(C#CCCO)ccc31)[C@H](c1ccccc1OCCO)N1[C@H](c3ccccc3)[C@H](c3ccccc3)OC(=O)[C@H]1[C@@H]2C(=O)N1CCN(c2ncccn2)CC1 | 0.546 | -0.481 | 0.0763 | 0.949 | 1.55 | 1.66 | 1.26 | -1.54 (inactive) | 1.4 | 0.463 | 1.54 | 1.24 (inactive) | 1.08 (inactive) | 3.94 (inactive) | 2.32 | -0.27 (inactive) | 0.571 | 0.725 | 1.03 | 0.339 |
| C=C(CCCC)C(=O)CC[C@H](OC(=O)c1cccnc1)c1cccc(OCCO)c1 | 0.17 | -0.218 | -0.157 | 0.387 | -0.818 | 0.941 | 0.762 | -0.594 (inactive) | 0.0945 | -0.236 | 1.3 | 1.61 (inactive) | -0.86 (inactive) | 1.13 (inactive) | 1 | 0.241 (inactive) | -0.141 | 0.257 | -0.139 | -0.0818 |
| O=C1O[C@@H](c2ccccc2)[C@@H](c2ccccc2)N2[C@@H](c3ccc(OCCO)cc3)[C@]3(C(=O)Nc4ccc(C#CC5=CCCCC5)cc43)[C@@H](C(=O)O)[C@H]12 | 0.44 | 0.681 | -0.0158 | 0.506 | 1.48 | 1.59 | 1.12 | 0.82 (inactive) | 0.492 | 0.0274 | 1.5 | 1.73 (inactive) | 1.22 (inactive) | -0.188 (inactive) | 1.96 | 0.112 (inactive) | 0.0919 | 0.107 | 0.793 | 0.0061 |
| CCCN1C(=O)[C@]2(COC(c3ccc(OCCCO)cc3)=N2)Cc2ccccc21 | 0.955 | 0.325 | 0.0092 | 0.251 | 0.419 | 1.41 | 1.18 | -0.0593 (inactive) | 0.486 | 0.0044 | 1.18 | -0.102 (inactive) | -2.37 (inactive) | -1.35 (inactive) | 2.88 | 0.525 (inactive) | 0.303 | 0.134 | 0.112 | -0.0774 |
| O=C1O[C@@H](c2ccccc2)[C@@H](c2ccccc2)N2[C@@H](c3ccc(O)cc3)[C@]3(C(=O)Nc4ccc(C#CC5(O)CCCCCC5)cc43)[C@@H](C(=O)N3CCCCCCC3)[C@H]12 | 2.55 | 2 | 0.764 | 0.876 | 1.66 | 2.49 | 1.27 | -0.849 (inactive) | 2.79 | 0.67 | 1.54 | 1.16 (inactive) | 0.321 (inactive) | 2.09 (inactive) | 4.45 | 0.26 (inactive) | 1.42 | 2.41 | 1.07 | 1.24 |

— PubChem BioAssay
